# Hits are enriched below; roughly 3.4% of the tested compounds scored in any of these assays.
# proKLK7 act: proKLK7 (human) activation, primary screen | AID 652039 | P49862 | purified proKLK7, EDANS-DABCYL substrate fluorescence; 100% is mature enzyme control, 0% vehicle | 370,000 compounds, 0.9% hits | activation, % at 7 µM;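 active = activation above the mean of all tested compounds plus 3 SD, computed per campaign excluding outliers beyond control limits, cut at about 13% in these data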
# Target sequence (P49862 whole entry, looked up): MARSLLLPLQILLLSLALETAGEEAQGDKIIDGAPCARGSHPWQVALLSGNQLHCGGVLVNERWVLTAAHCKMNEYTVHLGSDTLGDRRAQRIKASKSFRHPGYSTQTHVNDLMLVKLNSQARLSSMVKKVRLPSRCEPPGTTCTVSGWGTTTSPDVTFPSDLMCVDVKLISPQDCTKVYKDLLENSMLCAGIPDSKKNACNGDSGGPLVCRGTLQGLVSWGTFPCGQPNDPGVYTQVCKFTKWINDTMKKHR
# sPLA2-III inh: Blocks human group III sPLA2 activity. QFRET BODIPY PC-A2 liposome hydrolysis, fluorescence. inhibition, % at 12.2 µM. 370,000 compounds, 0.56% hits;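 active = inhibition above mean plus 3 SD of compounds lying within the high and low control bounds, cut at about 19% in these data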;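 also: 0% = median of test compound wells and 100% = no enzyme DMSO wells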
# ADAM17 inh: ADAM17 inhibition, QFRET primary screen; inhibition, % at 6.95 µM; recombinant ADAM17, EDANS/DABCYL FRET peptide cleavage; 370,000 compounds, 0.83% hits; AID 720648; P78536;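 active = inhibition above the mean of compounds lying between control limits plus 3 SD, set per campaign, cut at about 8.5% in these data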;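 also: 0% = DMSO-only wells as the low control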
# ADAM10 inh: ADAM10 inhibition, QFRET primary screen | O14672 | recombinant ADAM10, EDANS/DABCYL FRET peptide cleavage, 3 h | inhibition, % at 7 µM | 370,000 compounds, 0.62% hits | AID 720582;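 active = inhibition above a per-campaign cutoff equal to the mean of compounds falling between control-based bounds plus 3 SD, cut at about 20% in these data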;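 also: 0% = DMSO wells while the 100% control is not disclosed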
# NRP1-CendR mod: modulators of CendR peptide binding to human neuropilin-1; inhibition, % at 25 µM; 360,000 compounds, 0.85% hits; FAM-RPARPAR peptide binding to NRP-1, fluorescence polarization; O14786;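 active = inhibition or corrected inhibition above about 18%, plus a signal ratio from 0.5 to 1.5, limit read from the data, passing the limit was not always enough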
# ADAM10 counter: ADAM10 inhibition, counter-screen for ADAM17 exosite hits; shares compounds with ADAM17 inh; recombinant ADAM10, EDANS/DABCYL FRET peptide cleavage, 3 h; inhibition, % at 6.95 µM; 2,900 compounds, 47% hits; AID 743256;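 active = mean inhibition over the triplicate runs exceeds the activity threshold set in the earlier primary screen, cut at about 20% in these data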;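 also: 0% = DMSO wells and 100% = marimastat wells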
# ADAM17 confirm: confirmation of inhibitors of human ADAM17; shares compounds with ADAM17 inh; recombinant ADAM17, EDANS/DABCYL QFRET peptide cleavage; inhibition, % at 6.95 µM; 2,900 compounds, 65% hits; AID 743257;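 active = mean inhibition across replicates above the hit cutoff set in the primary screen, cut at about 8.5% in these data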;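 also: 0% = DMSO wells and 100% = marimastat wells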
# The depositor's hits bear a star; i = inactive; . = no result shown.
SMILES,proKLK7 act,sPLA2-III inh,ADAM17 inh,ADAM10 inh,NRP1-CendR mod,ADAM10 counter,ADAM17 confirm
CCN(CC)S(=O)(=O)c1cccc(C(=O)N[C@H](C(=O)OCC(=O)Nc2ccccc2)C(C)C)c1,0.2,-17.3,11.1*,-3.9,3.6,5.0,3.9
COc1ccccc1CCn1cnc(-c2ccccc2)c1CC(C)C,0.1,15.2,8.7*,11.2,.,17.9,9.1*
COc1ccc(S(=O)(=O)NCC(c2ccco2)N2CCc3ccccc32)cc1 (centres undefined),-0.1,-13.0,14.1*,18.3,1.2,18.1,12.4*
Cc1c(C(=O)NCc2ccccn2)oc2ccc(S(=O)(=O)N3CCC4(CC3)OCCO4)cc12,0.3,-9.1,0.9,5.3,6.2,.,.
CCCOc1ccc(C2/C(=C(\O)c3c(C)[nH]c(C(=O)OC)c3C)C(=O)C(=O)N2CCN(C)C)cc1 (centres undefined),-0.3,7.6,9.9*,-8.1,-4.3,1.7,3.2
CC(=O)Nc1ccc(-c2cc(C(=O)O)c3cc4ccccc4cc3n2)cc1,1.2,-4.9,-48.6,-193.8,0.8,.,.
O=C(C[C@@H]1C/C=C\CCC(=O)OC[C@@H]2CCCN2C1=O)N[C@@H](CO)Cc1ccccc1,0.8,16.0,8.9*,2.9,12.3,4.4,2.8
O=C(OCC#CCSc1nnc(-c2ccccc2F)o1)c1ccc(F)cc1,.,-10.6,2.2,5.4,.,.,.
COCCNC(=O)C(=O)Nc1ccc(Br)cc1,-0.3,0.0,3.5,0.1,-14.1,.,.
CNc1cncc(-c2ccc(OC)cc2OC)n1,9.1,3.0,-206.0,i,-0.3,.,.
O=C(OCC#CCSc1nnc(-c2cccc3ccccc23)o1)c1cccc(F)c1,.,0.9,-5.6,-2.9,.,.,.
Fc1ccc(C2CC(c3ccco3)=NN2c2ccccc2)cc1 (centres undefined),-33.0,1.5,-294.3,i,-1.3,.,.
CN(C(=O)CCN1CCCO1)C1CCCN(Cc2ccccc2F)C1 (centres undefined),0.1,4.1,9.0*,-2.3,-0.1,15.5,7.4
CC(C)(C)OC(=O)NCCOC(=O)c1[nH]cnc1C(=O)NCc1ccccc1,-0.4,-20.3,10.8*,11.5,-6.3,5.6,2.1
C[C@@H]1CCCCO[C@H](CN(C)S(=O)(=O)c2cccs2)[C@H](C)CN([C@@H](C)CO)C(=O)c2cc(NC(=O)NC3CCCCC3)ccc2O1,0.2,-22.0,11.3*,15.0,-20.1,28.1*,15.7*
CCN(CC)c1ccc(NC(=O)c2cc3c(OC)cccc3[nH]2)cc1,0.8,15.6,16.9*,18.1,-5.2,6.5,8.2
CCC(=O)N(Cc1ccccc1)c1ccccc1C(=O)Nc1cc(OC)ccc1OC,0.5,2.2,-2.3,-2.2,.,.,.
COc1ccc(S[C@]2(C(=O)N(C)C)CC(=O)N(C(=O)CCc3ccccc3)[C@@H]2c2ccc(OC)cc2)cc1,-0.4,-0.1,10.0*,9.3,.,14.0,9.8*
Cc1cc(Cl)ccc1OCC(=O)N1CCCN(C(=O)COc2ccc(Cl)cc2C)CC1,0.5,-13.4,9.5*,14.4,3.8,25.5*,13.9*
COC(=O)C1CN(Cc2ccc(OC)cc2)CCS(=O)(=O)N1Cc1ccc(OC)cc1 (centres undefined),0.5,5.2,-6.8,-8.6,.,.,.
Cc1cc(Cl)ccc1C(O)c1ncc(-c2cccc(C(F)(F)F)c2)[nH]1 (centres undefined),0.3,-3.6,9.2*,14.1,5.1,40.0*,18.4*
COc1ccc(-c2nnc(SCC(=O)Nc3ccc4cn[nH]c4c3)n2Cc2ccco2)cc1,-0.3,-13.2,-1.4,-7.5,.,.,.
O=C(CSc1nnc(COc2ccc(Cl)cc2)n1Cc1ccco1)Nc1cccc2ccccc12,0.1,-30.6,9.3*,16.1,.,36.2*,18.2*
Cc1c(C(=O)/C=C/N(C)C)nnn1-c1ccc(Cl)c(Cl)c1,-0.2,-1.9,-2.9,-6.9,0.5,.,.
Nc1ccc2nc(-c3cccnc3)[nH]c2c1,-0.4,10.9,-4.7,-10.5,-1.1,.,.
SMILES,proKLK7 act,sPLA2-III inh,ADAM17 inh,ADAM10 inh,NRP1-CendR mod,ADAM10 counter,ADAM17 confirm
Cc1ccccc1Nc1nc(N)nc(COC(=O)CCNS(=O)(=O)c2ccccc2)n1,-0.1,-2.8,12.1*,8.6,-10.9,-3.1,0.1
CC(C)(C)N(Cc1cn(Cc2ccccc2)nn1)S(=O)(=O)c1ccccc1Br,0.3,6.0,5.6,8.8,.,.,.
O=C1CC(N2CCCN(Cc3ccccc3)CC2)=NC(=O)N1c1ccc(Br)cc1,-0.5,0.6,-10.6,-28.4,.,.,.
CCO[C@H]1OC(C(=O)Nc2ccccc2)=C[C@@H](c2csc3ccccc23)[C@@H]1CCCO,0.4,-30.7,10.1*,13.0,-12.3,19.7,11.9*
COc1ccc(/C=N/NC(=O)CN(C2=NS(=O)(=O)c3ccccc32)c2ccccc2)cc1,-0.1,-2.0,-1.8,-9.7,-2.3,.,.
Clc1ccc(N2COC3c4cccc5cccc(c45)C32)cc1 (centres undefined),0.3,0.9,9.2*,7.0,4.0,-2.0,3.9
O=C(Nc1ccccc1)N1CCN(Cc2ccc(Cl)cc2)CC1,-0.3,-3.3,0.5,9.5,4.9,.,.
Cc1c(Cl)cccc1NC(=S)/C(=C(\[O-])c1ccc(Cl)s1)[n+]1ccccc1,0.2,0.6,9.6*,9.0,-0.2,4.0,2.4
O=C(/C=C/c1ccc(N2CCCCC2)c([N+](=O)[O-])c1)c1ccc(O)cc1,-0.2,-39.2,9.4*,15.6,8.8,25.8*,14.2*
CN1CCCCC(NC(=O)CSc2ccccc2)C1=O (centres undefined),-0.3,3.6,-5.0,-14.1,.,.,.
Cc1ccc2ccccc2c1C(O)c1ncc(-c2cccc(C(F)(F)F)c2)[nH]1 (centres undefined),-0.1,-19.4,12.2*,11.9,10.9,26.2*,14.5*
CCOCCCNC(=O)C(c1ccccc1)N(Cc1cccs1)C(=O)c1ccccc1O (centres undefined),-0.6,-14.1,0.4,1.2,9.2,.,.

# Screening data from PubChem BioAssay.
